We go through 39 sequences from the OligoGym collection.
Note: reference of the scale not given here.

In one assay the target is ZHX1. The experiment in a line: pooled miR-30 sensor sort-seq; sequence = guide strand. The note with it: shRNA.
Consider TTCTTCTTCTCTGTAAACCAAG, for which the sensor-assay potency score (higher = more potent) is -1.18. TAACTATGTCTGTTCTAGCAAG yielded a sensor-assay potency score (higher = more potent) of -1.35. Consider TTGTATTAGATTCAGAAGCTGA, for which the sensor-assay potency score (higher = more potent) was -0.592. The sequence TTTCTCTTTAAACTTTTGGGGA displayed a sensor-assay potency score (higher = more potent) of -0.716.

The sequence TTTACTGATAGATATTCCCGAA yielded a sensor-assay potency score (higher = more potent) of -0.468.

The target in the next assay is ZIC5. Described as above. The note with it: shRNA.
TAGTAGGGCTTGTCACTGGTGT: the sensor-assay potency score (higher = more potent) was -0.153. TGAATCTTCATGTGCTTCCTCA yielded a sensor-assay potency score (higher = more potent) of -0.349.

TGTCATATTCTGAAGCGGCTGG returned a sensor-assay potency score (higher = more potent) of 0.253. Consider TTGGTGGTGGTGTAGCCCGAGA, for which the sensor-assay potency score (higher = more potent) was -1.57.

In the case of TCATCTTCAGTCTCAGAGGTGG, the sensor-assay potency score (higher = more potent) is -0.487. Consider TCGAATCTTGCAGTAGTAGGGC, for which the sensor-assay potency score (higher = more potent) amounted to 0.408. ATGAGTACGCTTGTGGATCTTG showed a sensor-assay potency score (higher = more potent) of -0.744.

For the sequence TTGAGGTTGGTCACCTGAGGGG, the sensor-assay potency score (higher = more potent) was -0.565. In the case of TTGCAGATGAGCTCCTGCTTGA, the sensor-assay potency score (higher = more potent) was -0.229.

On to TGTATGAGTACGCTTGTGGATC, for which the sensor-assay potency score (higher = more potent) was -1.35. Still for that read-out and setting: then TTTGTCACAGCCTCGAATCTTG, with -0.0738.

The next assay concerns the target ZKSCAN4. The assay is described as above. As to conditions: shRNA.
As to TTCCACAGTCTTCACATTCATA, the sensor-assay potency score (higher = more potent) was -1.13. For the sequence TTCTGCTTTCTTTGTAACCTGC, the sensor-assay potency score (higher = more potent) is -0.00454.

TACCATTGCATCTTCTCTGCAG came in with a sensor-assay potency score (higher = more potent) of 0.382. Same read-out and setting: then TTTAGGTCCTACAACTTCCAGA, with -0.127; and AACCTGGAGAACTCTATCGTGT, with -0.756. Regarding TGAGCTGTGACTGAAGACCTTA, the sensor-assay potency score (higher = more potent) came to 0.0781. TAGTCTGTATTTCACCACCAAG came in with a sensor-assay potency score (higher = more potent) of -1.77. For TTTATCACCATGAATCCTCTGA, the sensor-assay potency score (higher = more potent) came to 0.54. The sequence TTCATGCTTGAACAGAGCCTTC returned a sensor-assay potency score (higher = more potent) of -1.41. For the sequence TTCAATAAGACTTCTATTCCGT, the sensor-assay potency score (higher = more potent) is 0.355.

TGAACTTTGAGCAAAACTCTTT returned a sensor-assay potency score (higher = more potent) of -0.0856. Same read-out and setting: then TTGACTGGAGGCAAGTCCCTGC, with 0.176.

The next assay has as its target ZMAT2. Described as above. The note with it: shRNA.
The sequence TTTCTTGTACGCTTTGGCCTTT registered a sensor-assay potency score (higher = more potent) of -0.519.

The sequence TTCTCTTTCTTGTACGCTTTGG gave a sensor-assay potency score (higher = more potent) of -0.566. For the sequence TTCTCTGATGTTTCTTTCCATT, the sensor-assay potency score (higher = more potent) is -1.41. TTTATTGGGAACTCAGGTGGGC displayed a sensor-assay potency score (higher = more potent) of 0.402. On the same count and under the same terms, then TACCTCTGCAATCTGTGCCCTC, with -0.418. TTCTTGTTGACCTCAAAACGTT showed a sensor-assay potency score (higher = more potent) of -0.905.

Regarding TTGGATTCCAAGTCCACCTTGT, the sensor-assay potency score (higher = more potent) came to 0.567.

As to AAAATCATAATCCTTCTGCTTC, the sensor-assay potency score (higher = more potent) is -0.213. For TTCCTCAAAATCATAATCCTTC, the sensor-assay potency score (higher = more potent) came to 0.481.

The sequence TTCTTTTCTCTCTCTTCCGTGA showed a sensor-assay potency score (higher = more potent) of -0.461. With TTTCTCTTTCTTGTACGCTTTG, the sensor-assay potency score (higher = more potent) was -0.653.
